Assay [1] in a line: P-glycoprotein substrates identified in KB-3-1 adenocarcinoma cell line, qHTS therapeutic library screen (AID 1346986). Further: nearly all actives have a fitted effect of over 60% in size. The procedure, abridged:
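72 h cell-killing screen, 500 cells/well, CellTiter-Glo luminescence. Paired lines KB-3-1/KB-8-5-11; P-gp dependence checked by tariquidar co-treatment and HEK-293 MDR-19 versus empty-vector cells.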
In general terms: Quantitative high-throughput screening tests each substance at several concentrations.

The nature of assay [2]: P-glycoprotein substrates identified in KB-8-5-11 adenocarcinoma cell line, qHTS therapeutic library screen (AID 1346987). Further: nearly all actives have a fitted effect of over 65% in size. On activity change, negative = cytotoxicity: series mostly up to about 44 µM; on the % scale 0 is the no-effect control and ±100 the full control effect. The gist of the method: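 Luminescence from CellTiter-Glo, read 5 min after addition, quantified survival of KB-8-5-11 (P-gp-overexpressing) cells exposed to compounds for 72 h. AC50 was derived from concentration-response curves.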

Inconclusive results are not listed. Values without a mark were called inactive. Active and inactive are the calls of the source. The call rests on the fitted dose curve; in most records, active means well fitted curve in the direction sought with a large enough effect; inconclusive means small, poorly fitted or top-dose-only effect, or another doubt; inactive means no such curve, though single readings can be large; an effect the other way counts as inactive or inconclusive. *1 amine or outer side, *2 acyl side, *3 side chain or, on linkers, in order; H or OH if unused. Where a SMILES comes first, the peptide text is derived from it. Bridges are numbered along the chain shown (N, C = ends). [ ]: non-standard residue; d: D form. The star is where a group is joined. ξ: configuration not given here. ξhTyr(3S-OH,4S-OH,3'-OSO3H) = NC(C(=O)O)[C@H](O)[C@@H](O)c1ccc(O)c(OS(=O)(=O)O)c1; Orn(4R-OH,5R-OH) = O=C([C@H](C[C@@H](O)[C@@H](O)N[*:3])N[*:1])[*:2]; X2 = CCCCCOc1ccc(-c2cc(-c3ccc(C(=O)*)cc3)no2)cc1; X3 = C[C@H]1CN([*:1])C(C(=O)[*:2])[C@H]1O; ξGln(3R-OH) = NC(=O)C[C@@H](O)C(N)C(=O)O; ξPro(4R-OH) = O=C(O)C1C[C@@H](O)CN1; ξThr(3R) = C[C@@H](O)C(N)C(=O)O; Cbz = O=C(OCc1ccccc1)*; CH2F = FC*

Regarding `CC12CC(O)C(O)C=C1c1cc(O)cc(O)c1C(=O)O2` (centres undefined), the Potency result in assay [1] and in assay [2] was “inactive” throughout.

For the compound `CC1(C)CC2C(O)C3=C(CC(C)(O)C2C1)C(=O)OC3` (centres undefined), the Potency result in assay [1] and in assay [2] was “inactive” throughout.

As to `CN(C)CC(c1ccc(O)cc1)C1(O)CCCCC1` (centres undefined), the Potency result in assay [1] and in assay [2] was “inactive” each time.

For the compound `CC(C)C1CCC(C(=O)N[C@@H](Cc2ccccc2)C(=O)O)CC1` (some centres undefined), the Potency result in assay [1] and in assay [2] was “inactive” in each case.

For `COC(=O)CC[C@H](NC(=O)[C@H](CC(C)C)NC(=O)OCc1ccccc1)C(=O)N[C@@H](Cc1cnc[nH]1)C(=O)N[C@@H](CC(=O)OC)C(=O)CF` (Cbz-LE(OMe)HD(OMe)-CH2F), the outcome in assay [1] is “inactive [at 9.29 µM]”. Besides, the activity change, negative = cytotoxicity in assay [2] was 6.58% [at 9.29 µM].

For `CC1(C)CC[C@]2(C(=O)O[C@@H]3O[C@H](CO)[C@@H](O)[C@H](O)[C@H]3O)CC[C@]3(C)C(=CCC4[C@@]5(C)CC[C@H](O[C@@H]6O[C@H](C(=O)O)[C@@H](O)[C@H](O)[C@H]6OC6OC(CO)C(O)C(O)C6O)C(C)(C)C5CC[C@]43C)[C@@H]2C1` (some centres undefined), the outcome in assay [1] and in assay [2] was “inactive [at 9.29 µM]” each time.

On to `C=C1CC23CC(=O)C4C(CO)(CO)CCCC4(C)C2CCC1C3` (centres undefined), for which the Potency result in assay [1] and in assay [2] was “inactive” each time.

`Cc1ccc(C)c(S(=O)(=O)n2cnc3ccccc32)c1`: the Potency result in assay [1] and in assay [2] was “inactive” in each case.

Consider `CC1(C)CC[C@]2(C(=O)O[C@@H]3O[C@H](CO)[C@@H](O)[C@H](O)[C@H]3O)CC[C@]3(C)C(=CCC4[C@@]5(C)CC[C@H](OC6OC(C(=O)O)C(OC7OC(CO)C(O)C(O)C7O)C(O)C6O)C(C)(C)C5CC[C@]43C)C2C1` (some centres undefined), for which the outcome in assay [1] is “inactive [at 9.29 µM]”. Further, in assay [2], the activity change, negative = cytotoxicity was 9.04% [at 9.29 µM].

`CCCCCOc1ccc(-c2cc(-c3ccc(C(=O)N[C@H]4C[C@@H](O)[C@@H](O)NC(=O)C5[C@@H](O)[C@@H](C)CN5C(=O)C([C@H](O)CC(N)=O)NC(=O)C([C@H](O)[C@@H](O)c5ccc(O)c(OS(=O)(=O)O)c5)NC(=O)C5C[C@@H](O)CN5C(=O)C([C@@H](C)O)NC4=O)cc3)no2)cc1` (stereo partly drawn) (X2-[Orn(4R-OH,5R-OH)][ξThr(3R)][ξPro(4R-OH)][ξhTyr(3S-OH,4S-OH,3'-OSO3H)][ξGln(3R-OH)][X3]; lactam 1-C): the Potency result in assay [1] and in assay [2] was “inactive” in each case.

Take `COc1ccc(OC)c(C2C(C#N)=C(N)Oc3n[nH]c(-c4ccc5ccccc5c4)c32)c1` (centres undefined): the Potency entry in assay [1] and in assay [2] was “inactive” in each case.

Regarding `C=C(C)C(O)COc1ccc(CC(=O)O)cc1` (centres undefined), the Potency entry in assay [1] and in assay [2] was “inactive” each time.

Take `CC(=O)OC/C(=C/C(=O)O)CC[C@@H]1C(CO)=CC[C@@H]2C(C)(C)CCC[C@@]12C`: the Potency entry in assay [1] and in assay [2] was “inactive” each time.

As to `CC1CC(=O)[C@]2(O)C(C(=O)OCCc3ccc(O)cc3)=CO[C@@H](O[C@@H]3O[C@H](CO)[C@@H](O)[C@H](O)[C@H]3O)[C@H]12` (some centres undefined), the Potency result in assay [1] and in assay [2] was “inactive” throughout.

In the case of `CC(C)=CCc1cc(O[C@@H]2O[C@H](CO[C@@H]3OC[C@](O)(CO)[C@H]3O)[C@@H](O)[C@H](O)[C@H]2O)ccc1O`, the Potency entry in assay [1] and in assay [2] was “inactive” throughout.

As to `Cc1cn(C[C@H](N)C(=O)O)c(=O)n(Cc2ccsc2C(=O)O)c1=O`, the Potency entry in assay [1] and in assay [2] was “inactive” in each case.

Turning to `CC(C/C=C/C(C)(C)O)C1CCC(C)(O)C(O)C1` (centres undefined), the Potency entry in assay [1] and in assay [2] was “inactive” in each case.

As for `Cn1cc(Nc2cnccc2C(=O)O)c2cccnc21`, the Potency result in assay [1] and in assay [2] was “inactive” throughout.

For `COC(=O)C1=CO[C@@H](O[C@@H]2O[C@H](CO[C@@H]3O[C@H](CO)[C@@H](O)[C@H](O)[C@H]3O)[C@@H](O)[C@H](O)[C@H]2O)[C@@H]2C(CO)=CC[C@H]12`, the Potency entry in assay [1] and in assay [2] was “inactive” each time.

`C[C@H]1CC[C@@]2(OC1)O[C@H]1CC3C4CC[C@H]5C[C@@H](O)CC[C@]5(C)C4CC(=O)[C@]3(C)[C@H]1[C@@H]2C` (some centres undefined): the Potency entry in assay [1] and in assay [2] was “inactive” each time.

Take `CC(C)CC[C@@H](O)[C@](C)(O)[C@H]1CC[C@@]2(O)C3=CC(=O)[C@@H]4C[C@@H](O)[C@@H](O)C[C@]4(C)[C@H]3CC[C@]12C`: the Potency result in assay [1] and in assay [2] was “inactive” each time.

As for `CC(C)=CCC[C@](C)(O[C@@H]1O[C@H](CO[C@@H]2O[C@@H](CO)[C@H](O)[C@H]2O)[C@@H](O)[C@H](O)[C@H]1O)[C@H]1CC[C@]2(C)[C@@H]1[C@H](O)C[C@@H]1[C@@]3(C)CC[C@H](O[C@@H]4O[C@H](CO)[C@@H](O)[C@H](O)[C@H]4O[C@@H]4O[C@H](CO)[C@@H](O)[C@H](O)[C@H]4O)C(C)(C)[C@@H]3CC[C@]12C`, the Potency result in assay [1] and in assay [2] was “inactive” each time.

For the origin of these results see PubChem BioAssay (NCATS).
